A selection: hits, their analogues and other compounds. The true share with any hit is near 3.3%.
M18AAP inhibitor = PfM18AAP inhibitors, malaria aminopeptidase, primary screen, biochemical, QFRET, recombinant enzyme; M18 aspartyl aminopeptidase (Plasmodium falciparum 3D7); H-Glu-NHMec fluorogenic cleavage; inhibition, % at 7.35 µM; 290,000 tested, 1.2% active; AID 1822, 2009;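 active = inhibition above the campaign mean inhibition over all tested compounds plus 3 SD, cut at about 28% in these data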;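 also: 0% = plate median of test compound wells and 100% = 2 mM ZnCl2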
UHRF1 MBD2 ctr = UHRF1 methylated DNA binding inhibitors, primary screen, counter-screen for MBD2 inhibitor project, biochemical, TR-FRET, human UHRF1, single concentration. AID 687016, 2013. UHRF1 binding to methylated oligo. 370,000 tested, 0.75% active. E3 ubiquitin-protein ligase UHRF1 (Homo sapiens), Q96T88. inhibition, % at 4.4 µM; in the data active = inhibition above about 21%;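 also: UHRF1 SRA domain binding a hemimethylated CpG hairpin DNA probe; 0% = median of test compound wells and 100% = reference inhibitor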
MBD2 DNA inh = inhibitors of MBD2 binding to methylated DNA, primary screen, biochemical, TR-FRET, DNA-binding domain, human; Methyl-CpG-binding domain protein 2 (Homo sapiens), Q9UBB5; MBD2 binding to methylated oligonucleotide; inhibition, % at 4.4 µM; 370,000 tested, 0.31% active; AID 686964, 2013; in the data active = inhibition above about 13%
Target sequence (Q9UBB5 whole entry, looked up, the tested form may be a part): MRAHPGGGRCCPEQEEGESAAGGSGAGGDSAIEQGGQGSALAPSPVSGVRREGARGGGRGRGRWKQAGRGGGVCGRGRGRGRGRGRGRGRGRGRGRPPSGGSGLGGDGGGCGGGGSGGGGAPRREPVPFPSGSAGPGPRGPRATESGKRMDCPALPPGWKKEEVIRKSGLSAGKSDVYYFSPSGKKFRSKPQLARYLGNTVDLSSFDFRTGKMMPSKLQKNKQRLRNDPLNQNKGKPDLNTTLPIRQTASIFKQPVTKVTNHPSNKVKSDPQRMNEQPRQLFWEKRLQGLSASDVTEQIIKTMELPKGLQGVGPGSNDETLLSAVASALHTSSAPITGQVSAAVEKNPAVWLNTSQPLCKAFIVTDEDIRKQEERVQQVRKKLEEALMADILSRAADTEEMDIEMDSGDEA
PRMT1 inh = PRMT1 methyltransferase inhibitors, primary screen, biochemical, fluorescence polarization; Protein arginine N-methyltransferase 1 (Homo sapiens), Q99873; recombinant PRMT1, activity-based probe fluorescence polarization; inhibition, % at 2.79 µM; 370,000 tested, 1.3% active;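 active = inhibition above about 21% made by adding two undisclosed values, limit read from the data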
PfGluPho inh = PfG6PD enzyme inhibitors, primary screen, biochemical, fluorescence intensity, uHTS | inhibition, % at 20 µM | AID 504690, 2011 | glucose-6-phosphate dehydrogenase-6-phosphogluconolactonase (Plasmodium falciparum 3D7) | PfGluPho enzyme, NADPH resazurin-diaphorase fluorescence | 350,000 tested, 0.78% active;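 active = inhibition reaching at least a set limit at 20 µM in the primary screen, cut at about 59% in these data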;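 also: 0% = DMSO wells with substrate and 100% = DMSO wells lacking glucose-6-phosphate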
PRMT1 inh conf = PRMT1 methyltransferase inhibitors, confirmation, biochemical, fluorescence polarization, triplicate | 3,300 tested, 42% active | shares compounds with PRMT1 inh | recombinant His-PRMT1, activity-based probe fluorescence polarization | inhibition, % at 2.79 µM;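 active = mean inhibition across replicates above the hit cutoff derived for the earlier primary screen, cut at about 22% in these data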
* = called active by the depositor.

How did O=C(CSc1nnc(-c2ccco2)n1Cc1ccco1)c1ccc([N+](=O)[O-])cc1 do in these assays?
UHRF1 MBD2 ctr: 3; MBD2 DNA inh: 0; PRMT1 inh: -1

What do the screens show for `O=C(Nc1ccccc1)N1CCc2scc[n+]2-c2ccccc21`?
M18AAP inhibitor: 16; UHRF1 MBD2 ctr: 4; MBD2 DNA inh: 2; PRMT1 inh: 56*; PfGluPho inh: 26; PRMT1 inh conf: 19

What do the screens show for `CCC(C)(C)n1nnnc1C(C(C)C)N(Cc1ccco1)Cc1cc2cc3c(cc2[nH]c1=O)OCO3` (stereo not drawn)?
M18AAP inhibitor: 23; UHRF1 MBD2 ctr: -5; MBD2 DNA inh: 6; PRMT1 inh: 41*; PfGluPho inh: 7; PRMT1 inh conf: 5

Results for Cc1ccc(Cn2cc(CN3CC=CS3(=O)=O)nn2)cc1 ?
UHRF1 MBD2 ctr: 5; MBD2 DNA inh: -5; PRMT1 inh: 2

How did CC(C)c1nnc(N2C(=O)C(O)=C(C(=O)c3cccs3)C2c2ccccc2)s1 (stereo not drawn) do in these assays?
M18AAP inhibitor: -1; UHRF1 MBD2 ctr: -19; MBD2 DNA inh: -7; PRMT1 inh: 79*; PfGluPho inh: 10; PRMT1 inh conf: 76*

How did Cc1oc(=O)c(NC(=O)c2ccccc2)cc1C(=O)c1ccccc1 do in these assays?
M18AAP inhibitor: -32; UHRF1 MBD2 ctr: -3; MBD2 DNA inh: 2; PRMT1 inh: 56*; PfGluPho inh: 3; PRMT1 inh conf: 11

How did COc1ccccc1Cc1c(-c2ccco2)nc2cc(C)c(Br)c(C)n12 do in these assays?
UHRF1 MBD2 ctr: 25*; MBD2 DNA inh: 10; PRMT1 inh: 32*; PRMT1 inh conf: 25*

How did C[C@]12CCC(=O)C=C1CC[C@@H]1[C@@H]2CC[C@@]2(C)[C@H]1CC[C@]2(O)C(=O)CO do in these assays?
M18AAP inhibitor: -5; UHRF1 MBD2 ctr: -1; MBD2 DNA inh: -5; PRMT1 inh: -3; PfGluPho inh: -16

Results for CCOc1ccc(N2C(=O)CC(NC3CCN(C(=O)c4cccc(Cl)c4)CC3)C2=O)cc1 (stereo not drawn) ?
M18AAP inhibitor: -19; UHRF1 MBD2 ctr: 0; MBD2 DNA inh: 4; PRMT1 inh: 65*; PfGluPho inh: -2; PRMT1 inh conf: 2

Results for C=CCOc1ccc(/C=C/C(=O)OCC(=O)NCc2cccs2)cc1 ?
UHRF1 MBD2 ctr: 0; MBD2 DNA inh: -5; PRMT1 inh: 1; PfGluPho inh: -13

How did C/C=C\C=C\C(=O)N1CC2(CC(c3cccc(NC(=O)COc4ccc(Cl)cc4)c3)=NO2)C[C@H]1C(N)=O (stereo partly drawn) do in these assays?
UHRF1 MBD2 ctr: 8; MBD2 DNA inh: 9; PRMT1 inh: 63*; PfGluPho inh: 35; PRMT1 inh conf: 22*

How did CCCSc1nnc(-c2ccco2)n1C do in these assays?
UHRF1 MBD2 ctr: 1; MBD2 DNA inh: -3; PRMT1 inh: 2

What do the screens show for `CCC(=S)/C=C1\Sc2ccccc2N1CCCS(=O)(=O)O`?
M18AAP inhibitor: 0; UHRF1 MBD2 ctr: -1; MBD2 DNA inh: -3; PRMT1 inh: 34*; PfGluPho inh: 20; PRMT1 inh conf: 4

Results for COc1ccc(CN2CCC(CNC(=O)NC3CCCC3)CC2)cc1 ?
UHRF1 MBD2 ctr: 1; MBD2 DNA inh: 2; PRMT1 inh: -2

Results for CC(=O)Oc1cccc(N2C(=O)C3CC=CCC3C2=O)c1 (stereo not drawn) ?
M18AAP inhibitor: -9; UHRF1 MBD2 ctr: 0; MBD2 DNA inh: -2; PRMT1 inh: 1; PfGluPho inh: -7

How did COc1ccc(NC(=O)c2cccc(-c3ccc(O)cc3)c2)cn1 do in these assays?
M18AAP inhibitor: -4; UHRF1 MBD2 ctr: 0; MBD2 DNA inh: 0; PRMT1 inh: 41*; PfGluPho inh: 30; PRMT1 inh conf: 17

How did O=C(O)C1CC(c2ccccc2)=NO1 (stereo not drawn) do in these assays?
M18AAP inhibitor: 3; UHRF1 MBD2 ctr: 4; MBD2 DNA inh: 2; PRMT1 inh: 2; PfGluPho inh: -7

What do the screens show for `C[n+]1c2n(c3ccccc31)N=C(c1ccc(Cl)cc1)CS2`?
M18AAP inhibitor: 5; UHRF1 MBD2 ctr: -57; MBD2 DNA inh: 2; PRMT1 inh: 40*; PfGluPho inh: -14; PRMT1 inh conf: 18

What do the screens show for `CCOC(=O)CC(=O)CSc1ncnc2c1nnn2-c1ccc(F)cc1`?
M18AAP inhibitor: -15; UHRF1 MBD2 ctr: -3; MBD2 DNA inh: 0; PRMT1 inh: 51*; PfGluPho inh: -2; PRMT1 inh conf: 92*

What do the screens show for `Cc1c(N2C(=O)/C(=C\c3ccccc3O)SC2=S)c(=O)n(-c2ccccc2)n1C`?
M18AAP inhibitor: 18; UHRF1 MBD2 ctr: -4; MBD2 DNA inh: -4; PRMT1 inh: 47*; PfGluPho inh: 40; PRMT1 inh conf: 83*

Results for CN(Cc1ccccc1)C(=O)c1ccc(NC(=O)Cc2ccc(NC(=O)C3CCCN(C(=O)CCc4ccccc4)C3)cc2)cc1 (stereo not drawn) ?
UHRF1 MBD2 ctr: -3; MBD2 DNA inh: -3; PRMT1 inh: -1; PfGluPho inh: -10

How did O=C(CNC(=O)c1ccccc1)Sc1ccccc1 do in these assays?
UHRF1 MBD2 ctr: 1; MBD2 DNA inh: -2; PRMT1 inh: 49*; PfGluPho inh: 2; PRMT1 inh conf: 76*

How did COC(=O)[C@]12C[C@H](CC(=O)N3CCN(C(=O)C4CC4)CC3)C(=O)N(Cc3ccc4c(c3)OCO4)C1=C[C@H](COCc1ccccc1)O[C@@H]2C do in these assays?
UHRF1 MBD2 ctr: 2; MBD2 DNA inh: 2; PRMT1 inh: 3

How did Cc1ccc(-c2nn(-c3ccccc3)cc2CN(Cc2ccccc2)C(=O)c2ccco2)o1 do in these assays?
M18AAP inhibitor: -54; UHRF1 MBD2 ctr: -3; MBD2 DNA inh: 0; PRMT1 inh: 39*; PfGluPho inh: 33; PRMT1 inh conf: 19

What do the screens show for `Cc1ccc(S(=O)(=O)Nc2ccccc2O)cc1`?
UHRF1 MBD2 ctr: 4; MBD2 DNA inh: 4; PRMT1 inh: 4

What do the screens show for `CCOC(=O)C1=C(C)NC(=S)NC1c1ccc(-c2ccc(Cl)cc2)o1` (stereo not drawn)?
M18AAP inhibitor: 16; UHRF1 MBD2 ctr: 2; MBD2 DNA inh: 1; PRMT1 inh: 42*; PfGluPho inh: 25; PRMT1 inh conf: 5

Results for O=C(NC(=S)NC1CCSC1=O)c1cccs1 (stereo not drawn) ?
M18AAP inhibitor: -17; UHRF1 MBD2 ctr: 50*; MBD2 DNA inh: -3; PRMT1 inh: 36*; PfGluPho inh: 5; PRMT1 inh conf: 10

Assay outcomes deposited in PubChem by several laboratories.
